For 7 sequences, binding signal results are on record in publication PMC7862700, “An all-to-all approach to the identification of sequence-specific readers for epigenetic DNA modifications on cytosine”.

Common to all, as to test: DAPPL (digital affinity profiling via proximity ligation, sequencing); 10 mM Tris-HCl pH 7.5, 50 mM NaCl, 1 mM DTT, 4% glycerol, room temperature, 30 min; GST-TFs on glutathione beads, 16-mer random dsDNA library, 0.1% formaldehyde crosslink after washing; high values mean tight binding
Common to all, as to details: protein: recombinant; tags: N-terminal GST; dsDNA, one strand shown

One assay concerns the target T1, ERF (Homo sapiens, UniProt P50548 1-548).
T1 sequence: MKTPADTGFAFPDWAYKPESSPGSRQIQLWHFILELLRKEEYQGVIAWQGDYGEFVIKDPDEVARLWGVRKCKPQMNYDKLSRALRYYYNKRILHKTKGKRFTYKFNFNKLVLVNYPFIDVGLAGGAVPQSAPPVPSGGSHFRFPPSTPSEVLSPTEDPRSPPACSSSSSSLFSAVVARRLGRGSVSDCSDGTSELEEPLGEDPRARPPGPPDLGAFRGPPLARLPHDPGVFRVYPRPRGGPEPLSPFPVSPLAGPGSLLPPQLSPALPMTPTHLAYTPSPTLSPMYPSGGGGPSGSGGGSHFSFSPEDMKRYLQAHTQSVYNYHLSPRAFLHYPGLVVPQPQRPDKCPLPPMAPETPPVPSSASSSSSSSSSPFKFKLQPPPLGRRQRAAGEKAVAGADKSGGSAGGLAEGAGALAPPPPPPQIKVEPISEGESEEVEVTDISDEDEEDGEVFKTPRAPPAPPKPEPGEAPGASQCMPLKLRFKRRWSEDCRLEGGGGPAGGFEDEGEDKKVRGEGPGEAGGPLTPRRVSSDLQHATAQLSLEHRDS
Summed up:
(§1)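 Pools of DNA-barcoded human transcription factors, expressed in yeast as GST fusions on glutathione beads and combined with a tag-only sample, were incubated with 200 nmole of a 16-mer random double-stranded DNA library. Incubation took 30 min at room temperature in Tris/NaCl/DTT/glycerol buffer and was followed by washing, 0.1% formaldehyde crosslinking, proximity ligation (BsaI/T4 ligase, 1 h, 37 °C), PCR amplification and sequencing on an Illumina NextSeq500. Binding signal is the ratio of a hexamer's read frequency for a factor to its frequency for the tag-only sample.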

For the next assay, the target named is T2, ETV3L (Homo sapiens, UniProt Q6ZN32 1-361).
T2 sequence: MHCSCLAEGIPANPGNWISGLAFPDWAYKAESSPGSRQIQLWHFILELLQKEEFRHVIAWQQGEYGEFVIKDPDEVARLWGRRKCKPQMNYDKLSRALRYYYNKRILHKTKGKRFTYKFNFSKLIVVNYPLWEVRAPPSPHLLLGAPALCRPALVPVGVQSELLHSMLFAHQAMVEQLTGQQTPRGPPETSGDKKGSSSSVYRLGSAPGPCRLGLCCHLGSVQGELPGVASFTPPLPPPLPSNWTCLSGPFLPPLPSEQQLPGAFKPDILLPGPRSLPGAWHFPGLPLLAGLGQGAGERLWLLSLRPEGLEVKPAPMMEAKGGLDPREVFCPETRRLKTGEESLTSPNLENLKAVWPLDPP
The method in brief: as §1

In a further assay the target is T3, ETS2 (Homo sapiens, UniProt P15036 1-469).
T3 sequence: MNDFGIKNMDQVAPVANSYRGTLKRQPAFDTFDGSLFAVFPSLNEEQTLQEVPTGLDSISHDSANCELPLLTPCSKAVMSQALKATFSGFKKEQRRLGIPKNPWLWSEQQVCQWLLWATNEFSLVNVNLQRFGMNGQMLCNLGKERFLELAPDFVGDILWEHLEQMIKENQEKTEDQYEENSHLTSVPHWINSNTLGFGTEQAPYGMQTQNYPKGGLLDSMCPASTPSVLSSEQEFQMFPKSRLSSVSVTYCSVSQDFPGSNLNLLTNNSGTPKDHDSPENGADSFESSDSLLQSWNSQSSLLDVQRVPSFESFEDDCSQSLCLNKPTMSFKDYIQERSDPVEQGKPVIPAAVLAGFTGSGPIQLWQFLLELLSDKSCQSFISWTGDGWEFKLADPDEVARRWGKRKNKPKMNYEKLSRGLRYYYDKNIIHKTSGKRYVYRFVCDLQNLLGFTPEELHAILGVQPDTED
The method in brief:
as §1

A further assay addresses T4, ETV7 (Homo sapiens, UniProt Q9Y603 1-341).
T4 sequence: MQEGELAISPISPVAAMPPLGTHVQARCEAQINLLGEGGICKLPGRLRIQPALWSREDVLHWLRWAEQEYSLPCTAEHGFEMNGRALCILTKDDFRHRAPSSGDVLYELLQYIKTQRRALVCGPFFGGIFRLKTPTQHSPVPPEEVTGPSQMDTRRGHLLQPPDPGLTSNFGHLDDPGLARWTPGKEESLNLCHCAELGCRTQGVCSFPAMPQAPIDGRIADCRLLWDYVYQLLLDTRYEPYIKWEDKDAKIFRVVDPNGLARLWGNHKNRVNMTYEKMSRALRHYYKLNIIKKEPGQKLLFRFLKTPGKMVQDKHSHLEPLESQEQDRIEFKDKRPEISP
The method in brief:
as §1

Another assay has as its target T5, ELF5 (Homo sapiens, UniProt Q9UKW6-2 1-255).
T5 sequence: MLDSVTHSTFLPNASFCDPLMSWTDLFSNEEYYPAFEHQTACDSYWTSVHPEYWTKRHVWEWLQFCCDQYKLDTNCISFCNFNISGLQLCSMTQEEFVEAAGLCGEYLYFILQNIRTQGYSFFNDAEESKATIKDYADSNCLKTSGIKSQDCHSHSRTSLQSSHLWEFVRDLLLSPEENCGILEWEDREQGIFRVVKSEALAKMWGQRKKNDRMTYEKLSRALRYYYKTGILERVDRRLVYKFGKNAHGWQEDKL
The method in brief: as §1

The target of a further assay is T6, ETV3 (Homo sapiens, UniProt P41162-2 1-143).
T6 sequence: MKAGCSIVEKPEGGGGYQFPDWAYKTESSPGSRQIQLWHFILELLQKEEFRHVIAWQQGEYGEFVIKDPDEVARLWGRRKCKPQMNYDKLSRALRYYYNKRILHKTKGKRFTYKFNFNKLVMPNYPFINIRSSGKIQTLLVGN
The method in brief:
as §1

For another assay, the target named is ETV6 (Homo sapiens, UniProt P41212 1-452). The method in brief:
as §1

The target in a further assay is T7, SPDEF (Homo sapiens, UniProt O95238 1-335).
T7 sequence: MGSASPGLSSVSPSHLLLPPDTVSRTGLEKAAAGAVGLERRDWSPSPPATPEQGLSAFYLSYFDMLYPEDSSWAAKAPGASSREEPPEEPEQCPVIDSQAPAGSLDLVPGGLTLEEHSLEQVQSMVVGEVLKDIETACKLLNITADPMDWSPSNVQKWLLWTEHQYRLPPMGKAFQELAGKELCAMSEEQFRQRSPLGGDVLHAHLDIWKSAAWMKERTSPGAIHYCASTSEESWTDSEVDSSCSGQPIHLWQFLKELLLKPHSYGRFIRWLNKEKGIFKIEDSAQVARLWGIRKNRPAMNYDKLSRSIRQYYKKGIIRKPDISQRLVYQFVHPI
The method in brief:
as §1

ETV6, sequence (P41212 whole entry): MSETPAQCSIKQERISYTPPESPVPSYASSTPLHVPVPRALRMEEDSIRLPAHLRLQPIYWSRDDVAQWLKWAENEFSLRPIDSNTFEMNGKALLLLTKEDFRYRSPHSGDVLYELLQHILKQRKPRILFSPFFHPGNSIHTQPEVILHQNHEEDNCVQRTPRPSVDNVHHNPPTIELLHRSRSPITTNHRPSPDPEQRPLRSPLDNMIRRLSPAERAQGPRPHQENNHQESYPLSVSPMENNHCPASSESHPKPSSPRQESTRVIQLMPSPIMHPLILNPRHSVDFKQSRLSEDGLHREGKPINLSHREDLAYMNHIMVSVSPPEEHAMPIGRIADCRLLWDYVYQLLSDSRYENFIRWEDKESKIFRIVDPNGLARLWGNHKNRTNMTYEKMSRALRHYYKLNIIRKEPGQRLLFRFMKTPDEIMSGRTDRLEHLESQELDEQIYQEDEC

For the sequence GCTGGC, the binding signal with ERF was 1.12 fold enrichment (6-mer frequency, TF over GST control); with ETV3L, 1.04 fold enrichment (6-mer frequency, TF over GST control); with ETS2, 1.04 fold enrichment (6-mer frequency, TF over GST control); with ETV7, 1.12 fold enrichment (6-mer frequency, TF over GST control); with ELF5, 1 fold enrichment (6-mer frequency, TF over GST control); with ETV3, 1.1 fold enrichment (6-mer frequency, TF over GST control). Also, the binding signal in the assay with ETV6 was 1.02 fold enrichment (6-mer frequency, TF over GST control).
As for TCATGG, the binding signal with ERF was 1.07 fold enrichment (6-mer frequency, TF over GST control); with ETV3L it was 1.05 fold enrichment (6-mer frequency, TF over GST control); with ETS2, 1.1 fold enrichment (6-mer frequency, TF over GST control); with ETV7 it was 1.1 fold enrichment (6-mer frequency, TF over GST control); with ELF5, 1.07 fold enrichment (6-mer frequency, TF over GST control); with ETV3 it was 1.11 fold enrichment (6-mer frequency, TF over GST control). Further, in the assay with ETV6, the binding signal was 1.11 fold enrichment (6-mer frequency, TF over GST control).
Regarding AAGACT, the binding signal was 1.16 fold enrichment (6-mer frequency, TF over GST control) with ERF; 1.04 fold enrichment (6-mer frequency, TF over GST control) with ETV3L; 1.07 fold enrichment (6-mer frequency, TF over GST control) with ETS2; 1.08 fold enrichment (6-mer frequency, TF over GST control) in the assay with ETV7; 1.15 fold enrichment (6-mer frequency, TF over GST control) with ELF5; 1.12 fold enrichment (6-mer frequency, TF over GST control) in the assay with ETV3. Further, the binding signal with ETV6 is 1.13 fold enrichment (6-mer frequency, TF over GST control).
As to AAGCGA, the binding signal with ERF is 1.02 fold enrichment (6-mer frequency, TF over GST control); in the assay with ETV3L it was 1.02 fold enrichment (6-mer frequency, TF over GST control); in the assay with ETS2 it was 1.05 fold enrichment (6-mer frequency, TF over GST control); with ETV7 it was 1.09 fold enrichment (6-mer frequency, TF over GST control); with ELF5 it was 1.07 fold enrichment (6-mer frequency, TF over GST control); with ETV3, 1.12 fold enrichment (6-mer frequency, TF over GST control). For the same sequence, the binding signal in the assay with ETV6 was 1.05 fold enrichment (6-mer frequency, TF over GST control).
On to TCAATG, for which the binding signal with ERF is 1.11 fold enrichment (6-mer frequency, TF over GST control); with ETV3L, 1.05 fold enrichment (6-mer frequency, TF over GST control); with ETS2, 1.06 fold enrichment (6-mer frequency, TF over GST control); in the assay with SPDEF, 1.12 fold enrichment (6-mer frequency, TF over GST control); with ETV3 it was 1.06 fold enrichment (6-mer frequency, TF over GST control); in the assay with ETV6, 1.05 fold enrichment (6-mer frequency, TF over GST control).
As to GCTCGA, the binding signal with ERF was 1.24 fold enrichment (6-mer frequency, TF over GST control); in the assay with ETV3L it was 1.26 fold enrichment (6-mer frequency, TF over GST control); in the assay with ETS2, 1.19 fold enrichment (6-mer frequency, TF over GST control); in the assay with ETV7, 1.11 fold enrichment (6-mer frequency, TF over GST control); with ELF5 it was 1.1 fold enrichment (6-mer frequency, TF over GST control); with ETV3, 1.14 fold enrichment (6-mer frequency, TF over GST control). Further, the binding signal with ETV6 is 1.25 fold enrichment (6-mer frequency, TF over GST control).
Take ACGATC: the binding signal with ERF is 1.16 fold enrichment (6-mer frequency, TF over GST control); with ETV3L, 1.02 fold enrichment (6-mer frequency, TF over GST control); with ETS2, 1.14 fold enrichment (6-mer frequency, TF over GST control); with ETV7 it was 1 fold enrichment (6-mer frequency, TF over GST control); with ELF5, 1.01 fold enrichment (6-mer frequency, TF over GST control); with ETV3, 1.03 fold enrichment (6-mer frequency, TF over GST control).
